Test results reported in ChEMBL document CHEMBL1961873, “Compounds: GSK PKIS; Assays: Nanosyn kinase panel” (2012).

Experiments:
[1] = biological target: T1, Inhibitor of nuclear factor kappa-B kinase subunit epsilon (Homo sapiens) (UniProt Q14164); settings: at 1 µM;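 also: reported values are averaged percent inhibition figures against human IKKε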
T1 sequence (whole entry): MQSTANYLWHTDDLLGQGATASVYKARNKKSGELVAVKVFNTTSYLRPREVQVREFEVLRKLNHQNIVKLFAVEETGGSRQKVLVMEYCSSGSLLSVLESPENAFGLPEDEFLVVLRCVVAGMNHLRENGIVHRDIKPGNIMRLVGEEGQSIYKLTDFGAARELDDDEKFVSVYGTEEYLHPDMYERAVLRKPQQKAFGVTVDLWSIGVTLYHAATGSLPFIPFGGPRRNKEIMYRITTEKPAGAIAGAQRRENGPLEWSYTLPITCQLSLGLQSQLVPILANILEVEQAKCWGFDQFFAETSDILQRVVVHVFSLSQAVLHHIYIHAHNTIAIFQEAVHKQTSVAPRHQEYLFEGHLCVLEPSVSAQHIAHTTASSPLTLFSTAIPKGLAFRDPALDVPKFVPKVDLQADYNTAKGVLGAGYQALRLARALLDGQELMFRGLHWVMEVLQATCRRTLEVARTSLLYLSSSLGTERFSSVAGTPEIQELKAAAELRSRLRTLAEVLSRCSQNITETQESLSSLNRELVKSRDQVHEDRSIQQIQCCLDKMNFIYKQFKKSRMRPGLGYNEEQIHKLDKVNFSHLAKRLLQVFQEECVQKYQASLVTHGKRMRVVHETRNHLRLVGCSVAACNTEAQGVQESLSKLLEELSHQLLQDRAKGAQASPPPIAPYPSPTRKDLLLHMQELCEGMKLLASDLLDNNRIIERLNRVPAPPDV

[2] = biological target: T2, Serine/threonine-protein kinase Nek1 (Homo sapiens) (UniProt Q96PY6); settings: at 0.1 µM
T2 sequence (whole entry): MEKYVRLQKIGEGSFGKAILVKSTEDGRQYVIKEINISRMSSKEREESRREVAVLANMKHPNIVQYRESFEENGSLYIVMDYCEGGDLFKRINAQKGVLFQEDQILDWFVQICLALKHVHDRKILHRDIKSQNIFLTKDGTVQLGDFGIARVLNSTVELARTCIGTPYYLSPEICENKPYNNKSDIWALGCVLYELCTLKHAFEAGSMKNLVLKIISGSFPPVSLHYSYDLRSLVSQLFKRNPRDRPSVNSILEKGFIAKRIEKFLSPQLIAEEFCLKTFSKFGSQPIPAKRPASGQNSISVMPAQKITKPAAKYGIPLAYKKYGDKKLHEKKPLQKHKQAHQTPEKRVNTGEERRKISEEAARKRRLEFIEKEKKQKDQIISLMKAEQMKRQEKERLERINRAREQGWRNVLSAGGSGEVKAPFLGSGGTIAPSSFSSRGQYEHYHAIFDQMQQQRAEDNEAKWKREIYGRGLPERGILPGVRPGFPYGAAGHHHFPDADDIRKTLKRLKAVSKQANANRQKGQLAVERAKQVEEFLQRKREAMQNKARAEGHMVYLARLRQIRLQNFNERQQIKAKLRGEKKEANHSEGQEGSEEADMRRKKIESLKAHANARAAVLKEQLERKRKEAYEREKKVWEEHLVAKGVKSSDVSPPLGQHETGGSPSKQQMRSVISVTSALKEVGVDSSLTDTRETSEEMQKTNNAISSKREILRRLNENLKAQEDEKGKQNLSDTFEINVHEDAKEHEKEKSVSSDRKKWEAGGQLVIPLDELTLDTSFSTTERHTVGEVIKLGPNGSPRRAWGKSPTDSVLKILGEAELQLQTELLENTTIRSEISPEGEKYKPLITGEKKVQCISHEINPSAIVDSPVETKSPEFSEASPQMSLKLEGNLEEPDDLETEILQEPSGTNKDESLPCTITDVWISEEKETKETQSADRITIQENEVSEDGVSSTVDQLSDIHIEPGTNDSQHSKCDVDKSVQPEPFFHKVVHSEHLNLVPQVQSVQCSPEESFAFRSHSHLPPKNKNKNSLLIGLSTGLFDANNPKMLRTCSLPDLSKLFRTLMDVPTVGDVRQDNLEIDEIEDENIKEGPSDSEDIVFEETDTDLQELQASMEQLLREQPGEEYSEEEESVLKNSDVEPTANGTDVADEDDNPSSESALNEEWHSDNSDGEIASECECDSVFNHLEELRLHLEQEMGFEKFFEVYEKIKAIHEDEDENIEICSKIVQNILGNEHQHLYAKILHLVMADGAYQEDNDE

[3] = biological target: T2, Serine/threonine-protein kinase Nek1 (Homo sapiens); settings: at 1 µM
[4] = biological target: T3, Serine/threonine-protein kinase Nek2 (Homo sapiens) (UniProt P51955); settings: at 0.1 µM
T3 sequence (whole entry): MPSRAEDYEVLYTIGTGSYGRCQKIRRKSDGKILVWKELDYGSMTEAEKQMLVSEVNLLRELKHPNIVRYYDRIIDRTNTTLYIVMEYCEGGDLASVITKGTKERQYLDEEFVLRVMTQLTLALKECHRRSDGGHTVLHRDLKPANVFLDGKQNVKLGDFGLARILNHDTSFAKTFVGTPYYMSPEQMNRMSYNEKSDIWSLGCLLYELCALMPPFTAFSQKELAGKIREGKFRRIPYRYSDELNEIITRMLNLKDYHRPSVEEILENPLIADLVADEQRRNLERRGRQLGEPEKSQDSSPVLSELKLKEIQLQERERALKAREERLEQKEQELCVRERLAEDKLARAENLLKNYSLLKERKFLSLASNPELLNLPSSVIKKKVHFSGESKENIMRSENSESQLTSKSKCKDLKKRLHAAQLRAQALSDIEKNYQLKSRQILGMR

[5] = biological target: T3, Serine/threonine-protein kinase Nek2 (Homo sapiens); settings: at 1 µM
[6] = biological target: Serine/threonine-protein kinase Nek6 (Homo sapiens) (UniProt Q9HC98); settings: at 0.1 µM
Sequence of Serine/threonine-protein kinase Nek6 (Homo sapiens) (Q9HC98 whole entry): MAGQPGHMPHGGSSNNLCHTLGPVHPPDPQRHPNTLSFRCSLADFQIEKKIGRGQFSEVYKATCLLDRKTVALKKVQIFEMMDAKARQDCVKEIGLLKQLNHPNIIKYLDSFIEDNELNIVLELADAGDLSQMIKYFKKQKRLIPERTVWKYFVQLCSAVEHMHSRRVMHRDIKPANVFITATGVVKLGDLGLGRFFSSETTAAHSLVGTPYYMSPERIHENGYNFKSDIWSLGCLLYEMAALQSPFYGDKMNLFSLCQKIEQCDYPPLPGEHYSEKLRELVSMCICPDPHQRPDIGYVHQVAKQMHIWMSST

[7] = biological target: Serine/threonine-protein kinase Nek6 (Homo sapiens) (UniProt Q9HC98); settings: at 1 µM
[8] = biological target: Serine/threonine-protein kinase Nek7 (Homo sapiens) (UniProt Q8TDX7); settings: at 0.1 µM
Sequence of Serine/threonine-protein kinase Nek7 (Homo sapiens) (Q8TDX7 whole entry, looked up): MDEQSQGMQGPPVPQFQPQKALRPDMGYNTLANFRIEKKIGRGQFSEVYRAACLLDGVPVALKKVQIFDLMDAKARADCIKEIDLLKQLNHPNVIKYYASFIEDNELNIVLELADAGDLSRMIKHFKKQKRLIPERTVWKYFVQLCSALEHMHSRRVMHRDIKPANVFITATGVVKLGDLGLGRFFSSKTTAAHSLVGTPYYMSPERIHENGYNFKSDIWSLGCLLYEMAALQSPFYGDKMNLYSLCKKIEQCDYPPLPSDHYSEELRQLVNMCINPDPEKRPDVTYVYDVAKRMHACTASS

[9] = biological target: Serine/threonine-protein kinase Nek7 (Homo sapiens) (UniProt Q8TDX7); settings: at 1 µM
[10] = biological target: T4, Serine/threonine-protein kinase Nek9 (Homo sapiens) (UniProt Q8TD19); settings: at 0.1 µM
T4 sequence (whole entry): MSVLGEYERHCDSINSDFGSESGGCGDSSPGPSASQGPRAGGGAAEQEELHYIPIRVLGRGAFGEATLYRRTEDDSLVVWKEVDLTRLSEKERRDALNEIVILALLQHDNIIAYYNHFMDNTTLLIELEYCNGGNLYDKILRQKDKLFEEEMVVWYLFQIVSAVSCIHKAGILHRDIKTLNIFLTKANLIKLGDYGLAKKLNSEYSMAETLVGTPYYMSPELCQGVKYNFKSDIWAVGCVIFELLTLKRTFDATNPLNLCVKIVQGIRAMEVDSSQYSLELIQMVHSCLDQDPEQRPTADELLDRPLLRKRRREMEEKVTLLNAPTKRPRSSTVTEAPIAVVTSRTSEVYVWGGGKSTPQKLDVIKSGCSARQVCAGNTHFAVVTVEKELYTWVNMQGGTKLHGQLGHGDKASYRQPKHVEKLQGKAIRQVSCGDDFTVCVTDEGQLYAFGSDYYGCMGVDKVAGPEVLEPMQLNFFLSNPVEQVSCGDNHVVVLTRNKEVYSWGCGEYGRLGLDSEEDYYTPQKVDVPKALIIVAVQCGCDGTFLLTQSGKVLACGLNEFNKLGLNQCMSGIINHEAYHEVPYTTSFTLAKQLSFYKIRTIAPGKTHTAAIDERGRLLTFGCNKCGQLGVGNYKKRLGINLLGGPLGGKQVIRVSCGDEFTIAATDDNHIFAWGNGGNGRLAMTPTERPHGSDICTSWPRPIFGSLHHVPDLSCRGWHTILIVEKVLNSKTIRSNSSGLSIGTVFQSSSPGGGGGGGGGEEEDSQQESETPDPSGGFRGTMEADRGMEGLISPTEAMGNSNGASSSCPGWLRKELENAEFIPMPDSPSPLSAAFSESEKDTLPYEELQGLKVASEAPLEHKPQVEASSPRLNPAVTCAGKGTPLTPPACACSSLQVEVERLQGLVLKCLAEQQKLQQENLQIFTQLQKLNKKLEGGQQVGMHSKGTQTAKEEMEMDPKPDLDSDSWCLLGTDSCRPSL

[11] = biological target: T4, Serine/threonine-protein kinase Nek9 (Homo sapiens); settings: at 1 µM
[12] = biological target: Serine/threonine-protein kinase PLK1 (Homo sapiens) (UniProt P53350); settings: at 0.1 µM
Sequence of Serine/threonine-protein kinase PLK1 (Homo sapiens) (P53350 whole entry): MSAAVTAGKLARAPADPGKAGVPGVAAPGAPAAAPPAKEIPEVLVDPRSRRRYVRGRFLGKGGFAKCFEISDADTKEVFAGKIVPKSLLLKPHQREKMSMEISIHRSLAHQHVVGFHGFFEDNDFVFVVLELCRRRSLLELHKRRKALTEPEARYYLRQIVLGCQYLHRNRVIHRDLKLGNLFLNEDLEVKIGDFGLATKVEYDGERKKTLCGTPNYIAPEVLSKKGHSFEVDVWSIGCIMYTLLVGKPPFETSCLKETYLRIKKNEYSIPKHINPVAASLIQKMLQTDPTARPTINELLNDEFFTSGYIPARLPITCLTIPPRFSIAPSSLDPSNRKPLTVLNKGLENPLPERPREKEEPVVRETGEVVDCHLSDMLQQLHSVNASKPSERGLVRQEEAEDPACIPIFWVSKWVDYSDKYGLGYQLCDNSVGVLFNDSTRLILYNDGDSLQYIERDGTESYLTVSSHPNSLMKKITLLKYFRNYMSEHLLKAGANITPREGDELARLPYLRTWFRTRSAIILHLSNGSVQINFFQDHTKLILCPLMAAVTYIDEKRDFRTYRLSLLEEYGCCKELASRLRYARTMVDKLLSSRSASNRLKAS

[13] = biological target: Serine/threonine-protein kinase PLK1 (Homo sapiens) (UniProt P53350); settings: at 1 µM
[14] = biological target: T5, Dual specificity protein kinase TTK (Homo sapiens) (UniProt P33981); settings: at 0.1 µM
T5 sequence (whole entry): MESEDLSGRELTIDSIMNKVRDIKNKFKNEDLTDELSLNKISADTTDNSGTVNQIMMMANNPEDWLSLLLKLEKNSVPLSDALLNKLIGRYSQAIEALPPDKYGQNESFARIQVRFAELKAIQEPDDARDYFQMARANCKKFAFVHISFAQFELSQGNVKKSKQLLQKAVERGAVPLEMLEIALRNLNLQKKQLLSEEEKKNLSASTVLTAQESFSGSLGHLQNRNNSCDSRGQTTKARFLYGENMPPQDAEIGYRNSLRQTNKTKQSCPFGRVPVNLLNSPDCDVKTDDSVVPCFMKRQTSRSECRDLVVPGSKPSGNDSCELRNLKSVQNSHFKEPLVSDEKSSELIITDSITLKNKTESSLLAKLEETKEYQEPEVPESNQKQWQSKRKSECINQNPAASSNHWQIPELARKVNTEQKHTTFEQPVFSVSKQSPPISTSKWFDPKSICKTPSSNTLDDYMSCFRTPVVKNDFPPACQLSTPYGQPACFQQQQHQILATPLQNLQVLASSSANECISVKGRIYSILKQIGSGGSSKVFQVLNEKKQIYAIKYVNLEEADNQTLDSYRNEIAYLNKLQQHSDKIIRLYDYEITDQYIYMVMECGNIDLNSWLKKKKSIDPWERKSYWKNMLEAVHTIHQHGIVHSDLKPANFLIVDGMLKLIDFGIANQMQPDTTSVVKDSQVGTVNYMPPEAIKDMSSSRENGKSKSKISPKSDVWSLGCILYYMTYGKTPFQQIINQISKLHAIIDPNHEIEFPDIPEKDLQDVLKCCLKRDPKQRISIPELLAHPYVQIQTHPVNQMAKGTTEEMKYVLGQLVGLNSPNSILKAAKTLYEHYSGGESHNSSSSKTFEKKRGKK

[15] = system: T6, Receptor-type tyrosine-protein kinase FLT3 (Homo sapiens), P36888 [D835Y]; settings: at 1 µM
T6 sequence (whole entry): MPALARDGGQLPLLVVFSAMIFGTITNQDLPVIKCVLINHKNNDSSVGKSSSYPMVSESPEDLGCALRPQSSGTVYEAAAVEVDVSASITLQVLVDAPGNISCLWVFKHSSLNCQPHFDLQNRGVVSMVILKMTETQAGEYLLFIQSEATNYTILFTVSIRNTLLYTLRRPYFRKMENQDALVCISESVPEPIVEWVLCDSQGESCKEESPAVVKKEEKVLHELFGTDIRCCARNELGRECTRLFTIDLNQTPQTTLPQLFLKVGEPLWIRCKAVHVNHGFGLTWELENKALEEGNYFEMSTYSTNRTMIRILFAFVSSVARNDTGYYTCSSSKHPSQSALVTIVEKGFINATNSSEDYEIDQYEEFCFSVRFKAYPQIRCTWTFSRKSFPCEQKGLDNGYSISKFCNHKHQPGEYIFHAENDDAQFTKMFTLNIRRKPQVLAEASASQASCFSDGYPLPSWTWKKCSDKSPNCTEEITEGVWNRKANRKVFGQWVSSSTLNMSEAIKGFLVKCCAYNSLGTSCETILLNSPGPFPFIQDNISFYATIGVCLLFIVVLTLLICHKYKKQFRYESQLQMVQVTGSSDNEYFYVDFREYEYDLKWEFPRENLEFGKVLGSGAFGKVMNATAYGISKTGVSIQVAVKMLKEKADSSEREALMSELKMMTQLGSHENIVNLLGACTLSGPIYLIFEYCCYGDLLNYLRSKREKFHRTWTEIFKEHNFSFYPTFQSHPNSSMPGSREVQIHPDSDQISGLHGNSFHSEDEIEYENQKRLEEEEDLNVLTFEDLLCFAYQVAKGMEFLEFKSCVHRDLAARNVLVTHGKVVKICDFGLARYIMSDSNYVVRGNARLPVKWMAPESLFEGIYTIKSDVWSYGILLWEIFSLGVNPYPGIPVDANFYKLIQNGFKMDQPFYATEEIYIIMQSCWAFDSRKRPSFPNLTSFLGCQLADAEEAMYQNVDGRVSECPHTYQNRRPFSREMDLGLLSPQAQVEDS

[16] = biological target: Vascular endothelial growth factor receptor 3 (Homo sapiens) (UniProt P35916); settings: at 0.1 µM
Sequence of Vascular endothelial growth factor receptor 3 (Homo sapiens) (P35916 whole entry): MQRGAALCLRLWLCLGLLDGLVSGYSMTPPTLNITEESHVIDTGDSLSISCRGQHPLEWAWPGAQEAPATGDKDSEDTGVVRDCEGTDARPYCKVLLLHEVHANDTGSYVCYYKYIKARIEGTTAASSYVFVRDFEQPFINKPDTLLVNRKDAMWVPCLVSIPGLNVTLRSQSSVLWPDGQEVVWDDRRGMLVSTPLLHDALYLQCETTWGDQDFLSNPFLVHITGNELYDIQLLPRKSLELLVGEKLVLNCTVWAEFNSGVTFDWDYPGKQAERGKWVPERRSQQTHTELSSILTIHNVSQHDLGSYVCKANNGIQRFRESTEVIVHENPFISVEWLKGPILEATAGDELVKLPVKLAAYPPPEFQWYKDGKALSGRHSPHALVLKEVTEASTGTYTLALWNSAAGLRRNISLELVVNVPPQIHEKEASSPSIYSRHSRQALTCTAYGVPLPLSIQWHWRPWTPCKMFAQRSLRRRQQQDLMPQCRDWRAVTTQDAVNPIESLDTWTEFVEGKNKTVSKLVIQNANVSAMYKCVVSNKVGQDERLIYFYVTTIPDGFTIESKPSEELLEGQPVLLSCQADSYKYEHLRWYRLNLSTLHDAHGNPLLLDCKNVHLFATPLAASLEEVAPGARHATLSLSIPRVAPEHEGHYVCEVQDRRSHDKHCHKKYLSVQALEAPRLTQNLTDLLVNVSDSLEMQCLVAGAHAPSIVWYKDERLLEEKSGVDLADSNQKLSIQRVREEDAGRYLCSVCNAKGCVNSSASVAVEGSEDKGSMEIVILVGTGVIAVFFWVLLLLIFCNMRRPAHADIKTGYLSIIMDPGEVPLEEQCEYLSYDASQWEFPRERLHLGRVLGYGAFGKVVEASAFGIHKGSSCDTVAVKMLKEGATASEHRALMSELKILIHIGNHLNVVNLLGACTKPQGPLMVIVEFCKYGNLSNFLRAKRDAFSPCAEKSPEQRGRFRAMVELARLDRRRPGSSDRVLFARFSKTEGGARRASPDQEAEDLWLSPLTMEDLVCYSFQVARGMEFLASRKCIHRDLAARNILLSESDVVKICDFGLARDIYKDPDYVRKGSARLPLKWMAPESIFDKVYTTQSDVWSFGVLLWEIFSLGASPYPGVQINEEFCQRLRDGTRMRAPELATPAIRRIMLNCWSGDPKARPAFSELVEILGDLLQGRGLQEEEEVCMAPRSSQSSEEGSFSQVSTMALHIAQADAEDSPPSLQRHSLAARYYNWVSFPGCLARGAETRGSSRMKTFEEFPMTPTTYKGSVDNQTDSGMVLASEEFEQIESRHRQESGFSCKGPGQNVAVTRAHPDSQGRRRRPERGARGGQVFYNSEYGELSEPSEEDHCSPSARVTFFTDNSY

[17] = biological target: Vascular endothelial growth factor receptor 3 (Homo sapiens) (UniProt P35916); settings: at 1 µM
[18] = biological target: Macrophage colony-stimulating factor 1 receptor (Homo sapiens) (UniProt P07333); settings: at 0.1 µM
Sequence of Macrophage colony-stimulating factor 1 receptor (Homo sapiens) (P07333 whole entry): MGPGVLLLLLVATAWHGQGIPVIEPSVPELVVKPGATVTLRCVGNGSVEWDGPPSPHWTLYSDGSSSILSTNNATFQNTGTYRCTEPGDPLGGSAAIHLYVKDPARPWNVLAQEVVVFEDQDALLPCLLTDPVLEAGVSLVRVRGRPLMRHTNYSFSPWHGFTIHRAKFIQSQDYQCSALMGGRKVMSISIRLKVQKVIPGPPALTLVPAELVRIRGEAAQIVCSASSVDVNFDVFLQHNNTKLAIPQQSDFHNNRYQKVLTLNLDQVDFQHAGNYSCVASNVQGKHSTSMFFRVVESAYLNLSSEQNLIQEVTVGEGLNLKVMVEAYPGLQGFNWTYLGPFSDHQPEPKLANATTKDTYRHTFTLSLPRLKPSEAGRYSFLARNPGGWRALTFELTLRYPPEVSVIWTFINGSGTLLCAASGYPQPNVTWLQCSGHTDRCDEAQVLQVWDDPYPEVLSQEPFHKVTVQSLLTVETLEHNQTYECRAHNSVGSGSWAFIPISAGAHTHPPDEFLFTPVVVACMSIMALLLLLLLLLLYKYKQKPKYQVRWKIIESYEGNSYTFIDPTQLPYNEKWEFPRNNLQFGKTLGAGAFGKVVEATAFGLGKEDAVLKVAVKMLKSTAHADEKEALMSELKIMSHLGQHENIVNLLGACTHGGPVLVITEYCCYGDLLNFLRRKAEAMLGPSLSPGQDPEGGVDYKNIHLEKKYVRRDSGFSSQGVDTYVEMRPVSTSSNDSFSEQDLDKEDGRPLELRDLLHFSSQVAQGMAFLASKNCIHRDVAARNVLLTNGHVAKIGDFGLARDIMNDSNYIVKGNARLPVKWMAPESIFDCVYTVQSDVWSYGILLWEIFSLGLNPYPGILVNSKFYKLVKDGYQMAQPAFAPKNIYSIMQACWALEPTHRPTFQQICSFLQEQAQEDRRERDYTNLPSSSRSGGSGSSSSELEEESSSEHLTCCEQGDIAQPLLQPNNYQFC

[19] = biological target: Macrophage colony-stimulating factor 1 receptor (Homo sapiens) (UniProt P07333); settings: at 1 µM
[20] = biological target: Tyrosine-protein kinase Fyn (Homo sapiens) (UniProt P06241); settings: at 0.1 µM
Sequence of Tyrosine-protein kinase Fyn (Homo sapiens) (P06241 2-537 limits assumed): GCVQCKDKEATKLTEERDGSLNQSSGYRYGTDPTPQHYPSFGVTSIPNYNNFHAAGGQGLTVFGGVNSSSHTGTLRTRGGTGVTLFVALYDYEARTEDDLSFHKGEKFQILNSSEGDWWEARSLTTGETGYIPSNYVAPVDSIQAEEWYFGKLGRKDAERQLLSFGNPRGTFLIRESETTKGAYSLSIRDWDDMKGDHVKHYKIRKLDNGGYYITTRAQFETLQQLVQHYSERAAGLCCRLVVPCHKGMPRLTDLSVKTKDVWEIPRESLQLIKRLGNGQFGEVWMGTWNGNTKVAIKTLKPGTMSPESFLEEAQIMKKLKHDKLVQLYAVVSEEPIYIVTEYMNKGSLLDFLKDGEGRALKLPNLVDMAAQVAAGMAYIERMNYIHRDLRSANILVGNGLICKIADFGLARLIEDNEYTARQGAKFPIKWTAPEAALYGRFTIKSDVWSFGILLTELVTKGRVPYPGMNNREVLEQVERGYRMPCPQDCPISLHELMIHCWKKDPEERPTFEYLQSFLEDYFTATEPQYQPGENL

Structure (SMILES)	inhibition [1]	inhibition [2]	inhibition [3]	inhibition [4]	inhibition [5]	inhibition [6]	inhibition [7]	inhibition [8]	inhibition [9]	inhibition [10]	inhibition [11]	inhibition [12]	inhibition [13]	inhibition [14]	inhibition [15]	inhibition [16]	inhibition [17]	inhibition [18]	inhibition [19]	inhibition [20]
CN1CCN(C(=O)c2ccc(NC(=O)Nc3ccc(N(C)c4ccnc(Nc5ccc(CS(C)(=O)=O)cc5)n4)cc3)cc2)CC1	14.2%	5.21%	29.1%	2.78%	3.14%	1.8%	-1.02%	2.05%	5.08%	6.54%	30.1%	2.98%	3.2%	2.87%	25.1%	8.95%	37.5%	87.7%	81.2%	0.29%
[O-][S+]1CCN(Cc2ccc(-c3ccc4ncnc(Nc5ccc(OCc6ccccc6)c(Cl)c5)c4c3)o2)CC1	1.71%	0.94%	0.52%	3.08%	0.41%	3.35%	1.93%	1.32%	5.75%	0.79%	3.24%	3.9%	2.79%	8.87%	-1.91%	7.2%	11.7%	-0.34%	0.13%	2.58%
